Source: PubChem BioAssay (NCI)
Compounds without any hit were thinned out: in the full panel of roughly 83,000, 20% have a hit.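 Results are percent growth after 48 hours of single-concentration exposure. 100 means growth as in untreated cells, lower positive values show inhibition; negative values down to -100 show cell death.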 A number with no mark means an inactive call. Calls of active or inactive are those of the source. The calls were made as follows: active = growth percent below 10; inactive = the rest.

Tested on: HL-60(TB) leukemia
Assay: NCI-60 one-dose screen, 48 h (100 = growth as untreated, 0 = no growth, -100 = all killed)
Conditions: 10 µM unless noted

Compound	growth
c1ccc(-c2c(-c3ccccc3)[n+](Cc3ccc4ccccc4c3)c(-c3ccc(-c4nc5ccccc5s4)cc3)n2Cc2ccc3ccccc3c2)cc1	-57.2% (active)
CN(Cc1ccccc1)c1nc(Cl)c(C2CC(c3ccc(Cl)cc3)=NN2c2cc(Cl)cc(Cl)c2)s1 (stereo not given)	102%
CC[C@]12C=CCN3CC[C@@]4(c5ccc(OC)cc5N(C)[C@H]4[C@@](O)(C(=O)OC)[C@@H]1OC(=O)CCC(=O)O[C@H]1CC[C@H]4[C@@H]5CCC6=CC(=O)CC[C@@H]6[C@H]5CC[C@]14C)[C@@H]32	-37.9% [100 µM] (active)
O=C(Cc1ccc(/C=C/C(=O)c2ncc[nH]2)cc1)Nc1ccc(S(F)(F)(F)(F)F)cc1	42.1%
C=C1c2nc3ccccc3n2C=C(c2cccc(Cl)c2)N1Cc1ccc(OC)cc1	-25% (active)
COc1cccc(-c2nn(-c3ccccc3)cc2-c2ccnc(NCCCNS(=O)(=O)c3cccc(F)c3)c2)c1	9.51% (active)
O=C1Nc2ccccc2/C1=C\c1c(-c2ccccc2)nc2ccccn12	-10.7% (active)
CCCCCCCCCCCCC[C@H](O)C[C@H](O)[C@H](C)N	54.8% [1.25 µM]
O=C1/C(=C/c2ccc(Br)cc2)C=C(c2ccccc2)N1CCc1ccccc1	83.8%
Oc1c(Cl)cc(Cl)cc1CNc1nccnn1	115%
CC(=O)/C(C)=N\OC(=O)Nc1ccccc1	102%
N#CC(C#N)=Cc1c(-c2ccccc2)[nH]c2ccccc12	-7.65% (active)
COc1cccc(C2CC(=O)Nc3c2c(C)nn3-c2nc3ccccc3[nH]2)c1OC (stereo not given)	18.9%
COc1ccc(-c2cc(/C=C/C(=O)c3ccc(N)cc3)[nH]n2)cc1	-23% (active)
COc1cc2cc3c(=O)n4c(cc5cc(OC)ncc54)c(=O)n3c2cn1	89.3%
C#CCOc1cccc(-c2ncnc3cc(NC(=O)C=C)ccc23)c1	16.9%
COc1cc(CC(=O)c2ccc(O)c(OC)c2)ccc1O	87%
O=C1/C(=C/c2ccccc2)CCc2nc3ccccc3c(/C=C/c3ccc(Cl)cc3)c21	83.2%
N=C(N)c1ccc(S(N)(=O)=O)cc1	94.9%
N#CC1c2ccccc2C=CN1C(=O)N(c1ccccc1)c1ccccc1 (stereo not given)	-8.07% (active)

Compound	growth
CC(N)C(Cc1ccc(Cl)cc1)c1ccc(Cl)cc1 (stereo not given)	25.9%
O=C(Nc1ccc2ncnc(Nc3ccc(Oc4cccc(F)c4)c(Cl)c3)c2c1)c1ccc(CN2CCOCC2)cc1	-11.3% (active)
Clc1ccc(Nc2nc(Nc3ccccc3)nc(Nc3ccc(-c4cc(-c5ccc(Cl)cc5)on4)cc3)n2)cc1	55.3%
Oc1cccc2oc(=S)[nH]c12	121%
COc1cccc(C2CC(=O)Nc3cc4c(cc32)CCC4)c1OC (stereo not given)	10.4%
CCCCCC(=O)Oc1ccc(/C(=C(\C)c2ccccc2)c2ccc(OCCN(CC)CC)cc2)cc1	33.9%
O=C1c2cccc3c(-c4ccc(-c5nc6c7ccccc7c7ccccc7c6[nH]5)cc4)ccc(c23)C(=O)N1CCN1CCNCC1	82.5%
CCOc1ccc(C(CN2CCOCC2)C(C)=O)cc1OC (stereo not given)	84.7%
COc1cccc(CCNc2ncnc3c2ncn3Cc2nnc3c4ccccc4c(Cl)nn23)c1	57.5%
Cc1nn(-c2ccccc2)c2c1N=c1s/c(=C\c3ccc(C(F)(F)F)cc3)c(=O)n1CN2	91.2%
N=C(N)c1ccc(-c2ccc(-c3ccc(Cl)cc3)o2)nc1	110%
COc1ccc(-c2nc3cc(C(=O)NC4CCCCC4)ccc3n2C2CCCCC2)cc1	79.1%
CN(C)CC(O)c1ccc2cc(Br)c3ccccc3c2c1 (stereo not given)	43.7%
Cc1cc(=O)oc2cc(OCc3cn(CC(O)CO)nn3)ccc12 (stereo not given)	110%
CCCCOc1nc2cc(Cl)ccc2cc1/C=C/c1cc(/C=C/c2cc3ccc(Cl)cc3nc2OCCCC)n(-c2ccccc2)n1	77.8%
FC(F)(F)c1ccccc1-c1cn2c(ccc3ccccc32)n1	48.1%
COC1=CC(c2ccc[nH]2)=N/C1=C\c1[nH]c(C)c(C(=O)CCCCC(=O)NC(C)(C)C)c1C	3.43% (active)
CN(C)/N=C/c1ccccc1O	97.1%
CC(C)c1ccc(Cc2cnc(NC(=O)c3cc(Br)cs3)s2)cc1	-24% (active)
O=C1C=C(Nc2cccc(Br)c2)c2ccccc2C1=O	71.8%
